Screening results (PubChem BioAssay)
In the library only some 2.5% were active in any assay of this set; here they are far more common.
L3MBTL1 block: L3MBTL1 (human) inhibition; AID 485360; 230,000 tested, 0.66% active; AlphaScreen L3MBTL1–H3K9me1 peptide binding; Potency, µM (highest dose often 57.1 µM), for inactives: top-dose activity, negative = inhibition, actives largely listed as inhibitors; Q9Y468; also: potency is read from the fitted curve at half-maximal effect; % is scaled to controls: 0 for no effect and ±100 for the full control effect; nearly all actives have a fitted effect of over 60% in size
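First, the protein-peptide complex forms for 30 min at room temperature (L3MBTL1 50 nM, biotinylated H3K9me1 peptide 75 nM). Next, compounds are pin-transferred and incubated 30 min. Finally, AlphaScreen beads are added and read after 30 min.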
Pol kappa inh-1: DNA polymerase kappa (human) inhibition; Potency, µM (top dose mostly 107 µM), for the others: at the top dose activity, negative = inhibition, usual class: inhibitors; 400,000 tested, 0.53% active; purified Pol kappa, fluorescent DNA synthesis assay, 10 min; AID 588579; Q9UBT6; also: potency is read from the fitted curve at half-maximal effect; % is scaled to controls: 0 for no effect and ±100 for the full control effect
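Kinetic fluorescence screen: compound preincubated 15 min RT with 10 nM enzyme; 50 nM substrate (final) initiates; reads at 0/10 min.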
WRN helicase inh-1: blocks human WRN helicase. WRN helicase unwinding, fluorescent forked duplex, kinetic. Potency, µM (series often up to 114 µM), for inactives: at the top dose activity change, negative = inhibition, actives largely listed as inhibitors. 360,000 tested, 0.46% active. AID 651768; also: potency is read from the fitted curve at half-maximal effect; % is scaled to controls: 0 for no effect and ±100 for the full control effect; nearly all actives have a fitted effect of over 55% in size
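WRN at 20 nM final was preincubated with compound for 15 min at room temperature; reaction started with 100 nM forked duplex oligonucleotide carrying fluorophore and quencher plus 2 mM ATP (final). Unwinding followed kinetically by red fluorescence (ex 525/em 598 nm).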
Pol eta inh-1: inhibitors of human DNA polymerase eta; Potency, µM (series often up to 114 µM), for the others: at the top dose activity change, negative = inhibition, actives largely listed as inhibitors; recombinant Pol eta, fluorescent DNA replication assay; 390,000 tested, 1.2% active; Q9Y253; also: potency is read from the fitted curve at half-maximal effect; % is scaled to controls: 0 for no effect and ±100 for the full control effect
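Pol eta (10 nM) was preincubated with compounds for 15 min at room temperature, after which fluorescent replication substrate (50 nM final) was added to start the reaction. Fluorescence was read kinetically at 0 and 10 min.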
POLI inh: DNA polymerase iota (human) inhibition; Q9UNA4; Pol iota fluorescent replication assay, 10 min; Potency, µM (doses to about 115 µM), for inactives: at the highest dose activity, negative = inhibition, usual class: inhibitors; 390,000 tested, 1% active; AID 588590; also: potency is read from the fitted curve at half-maximal effect
Target sequence (Q9UNA4 whole entry, looked up): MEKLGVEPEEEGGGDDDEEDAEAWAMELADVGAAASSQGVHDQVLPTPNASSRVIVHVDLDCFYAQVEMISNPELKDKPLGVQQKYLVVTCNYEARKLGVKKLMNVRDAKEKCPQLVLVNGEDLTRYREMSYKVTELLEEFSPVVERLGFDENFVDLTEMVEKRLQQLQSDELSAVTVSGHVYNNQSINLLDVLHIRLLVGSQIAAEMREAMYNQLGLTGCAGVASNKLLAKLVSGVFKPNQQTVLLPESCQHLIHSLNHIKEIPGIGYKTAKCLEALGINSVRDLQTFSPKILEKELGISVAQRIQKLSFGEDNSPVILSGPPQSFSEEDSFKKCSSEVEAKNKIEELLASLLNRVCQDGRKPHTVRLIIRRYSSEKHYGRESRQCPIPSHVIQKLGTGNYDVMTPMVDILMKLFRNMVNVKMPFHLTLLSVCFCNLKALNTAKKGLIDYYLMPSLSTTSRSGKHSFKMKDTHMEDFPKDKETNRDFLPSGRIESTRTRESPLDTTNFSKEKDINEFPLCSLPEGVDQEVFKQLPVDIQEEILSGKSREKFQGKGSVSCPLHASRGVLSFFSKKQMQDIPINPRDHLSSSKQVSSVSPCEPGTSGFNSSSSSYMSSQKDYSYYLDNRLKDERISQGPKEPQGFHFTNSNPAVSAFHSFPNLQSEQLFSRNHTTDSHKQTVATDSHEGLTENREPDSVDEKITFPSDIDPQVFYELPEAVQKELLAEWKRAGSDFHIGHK
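Fluorescent replication assay read twice, at 0 min and 10 min after adding 50 nM (final) substrate. Enzyme (10 nM) and compounds were first incubated 15 min at room temperature; enzyme-free buffer wells were negative controls.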
Pol beta inh: DNA polymerase beta (human) inhibition; P06746; Pol beta primer extension/strand displacement, fluorescence kinetic; Potency, µM (doses to about 114 µM), inactives show at the top dose activity change, negative = inhibition, usual class: inhibitors; 340,000 tested, 1.3% active; AID 485314; also: potency is read from the fitted curve at half-maximal effect; % is scaled to controls: 0 for no effect and ±100 for the full control effect
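Values derive from four-parameter Hill fits of normalized kinetic data: reads at 0 and 10 min following addition of 50 nM substrate to 10 nM Pol beta preincubated 15 min with compound.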
TbPGK inh: TbPGK inhibition, hit validation | shares compounds with Pol kappa inh-1 | TbPGK coupled GAPDH assay, Kinase-Glo luminescence | Potency, µM (top dose mostly 57.5 µM), inactives show at the top dose activity change, negative = inhibition, usual class: inhibitors | 500 tested, 79% active; also: potency is read from the fitted curve at half-maximal effect; % is scaled to controls: 0 for no effect and ±100 for the full control effect; nearly all actives have a fitted effect of over 65% in size
POLI cherry-pick: Confirm cherry-picked inhibitors of human polymerase iota; shares compounds with Pol kappa inh-1; 1,500 tested, 77% active; AID 720496; Potency, µM, actives largely listed as inhibitors; Pol iota primer extension, TAMRA/BHQ fluorescence; also: potency is read from the fitted curve at half-maximal effect
GALK confirm: confirmation of human galactokinase (GALK) inhibitors | shares compounds with Pol eta inh-1 | purified GALK, Kinase-Glo ATP depletion luminescence | Potency, µM (doses to about 115 µM), inactives show at the highest dose activity, negative = inhibition, actives largely listed as inhibitors | 150 tested, 70% active
GALK redox cs: counter-screen for GALK inhibitors: redox cycling H2O2 generation | shares compounds with Pol eta inh-1 | 150 tested, 40% active | Phenol red-HRP H2O2 redox cycling, absorbance 600 nm | AID 2035 | Potency, µM (highest dose often 115 µM), inactives show top-dose activity change, negative = H2O2 signal, most hits filed as inhibitors
HEK293 tox: reduces HEK-293 cell viability in GALK counter-screen; HEK-293 viability, ATP luminescence (CellTiter-Glo), 24/48 h; Potency, µM (series often up to 46.1 µM), inactives show at the highest dose activity change, negative = cytotoxicity, actives largely listed as inhibitors; shares compounds with Pol eta inh-1; 170 tested, 10% active; also: potency is read from the fitted curve at half-maximal effect; % is scaled to controls: 0 for no effect and ±100 for the full control effect
Pol kappa inh-2: Pol kappa (human) inhibition, cherry-pick confirmation | Potency, µM, most hits filed as inhibitors | shares compounds with Pol eta inh-1 | purified Pol-kappa, fluorescent strand-displacement substrate | AID 720501 | 920 tested, 76% active; also: potency is read from the fitted curve at half-maximal effect
Pol eta inh-2: confirmation of human DNA polymerase eta inhibitors; AID 720502; Pol eta primer extension, TAMRA/BHQ fluorescence, 10 min; 2,600 tested, 64% active; shares compounds with Pol eta inh-1; Potency, µM, most hits filed as inhibitors; also: potency is read from the fitted curve at half-maximal effect
WRN helicase inh-2: WRN helicase inhibition, cherry-pick retest | shares compounds with WRN helicase inh-1 | WRN helicase DNA unwinding, fluorescence kinetic | Potency, µM (doses to about 57.1 µM), for inactives: at the highest dose activity, negative = inhibition, hits mostly inhibitors | 610 tested, 63% active | AID 720497; also: potency is read from the fitted curve at half-maximal effect; nearly all actives have a fitted effect of over 65% in size
TO displacement: DNA binding via thiazole orange displacement | shares compounds with WRN helicase inh-1 | thiazole orange DNA binding displacement, fluorescence | Potency, µM (doses to about 57.1 µM), inactives show top-dose activity change, negative = inhibition, usual class: inhibitors | 610 tested, 10% active | AID 720499;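 also: drop in dye fluorescence marks compound binding to DNA; potency is read from the fitted curve at half-maximal effect; % is scaled to controls: 0 for no effect and ±100 for the full control effect; nearly all actives have a fitted effect of over 60% in size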
BLM counter: BLM helicase inhibition, WRN selectivity check | shares compounds with WRN helicase inh-1 | Recombinant BLM helicase DNA unwinding, red fluorescence | Potency, µM (titrated, usually from 57.1 µM), for inactives: at the top dose activity change, negative = inhibition, hits mostly inhibitors | 610 tested, 60% active | AID 720503; also: potency is read from the fitted curve at half-maximal effect; nearly all actives have a fitted effect of over 60% in size
* = called active by the depositor; ? = inconclusive; · = no result given; [ ] = another dose, or the depositor's remark. Calls follow the shape of the dose curve; as a rule, active = well fitted curve in the direction sought with a large enough effect; inconclusive = small, poorly fitted or top-dose-only effect, or another doubt; inactive = no such curve, though single readings can be large; an effect the other way counts as inactive or inconclusive.

SMILES | L3MBTL1 block | Pol kappa inh-1 | WRN helicase inh-1 | Pol eta inh-1 | POLI inh | Pol beta inh | POLI cherry-pick | Pol eta inh-2 | WRN helicase inh-2 | TO displacement | BLM counter | others
O=C(O)c1ccccc1NS(=O)(=O)c1ccc(N/N=C/c2cccc(O)c2O)c([N+](=O)[O-])c1 | · | 28.2µM* | 20µM* | 3.16µM* | 10µM* | · | 33.6* | 30.1* | 19.2µM* | 27.1µM* | 6.07µM* | TbPGK inh=11.6µM*
CC(C)CNC(=O)COC(=O)c1cncc(Br)c1 | -2.1% | 3.3% | 12.7% | -13.9% | 26.0% | 20.8% | · | · | · | · | ·
C=CCOC(=O)c1cc(-c2ccc(/C=C3\C(=O)NC(=O)C(C#N)=C3C)o2)ccc1Cl | · | 28.2µM* | 10.6µM* | 3.55µM* | ? | 12.6µM* | 67* | 30.1* | 15.2µM* | ? | 6.81µM*
O=C(O)c1ccc(-n2cccc2/C=N\NC(=O)c2cc3cc(Br)ccc3o2)cc1 | · | 14.1µM* | 39.8µM* | 3.16µM* | 7.08µM* | ? | 2.99* | 5.36* | 15.2µM* | -19.0% | 5.41µM* | TbPGK inh=9.19µM*
O=C(O)c1cccc(-n2cccc2/C=C2/SC(=O)N(CC(=O)N3CCCC3)C2=O)c1 | · | ? | 56.2µM* | 5.01µM* | 7.94µM* | 10µM* | 29.9* | 23.9* | · | · | · | Pol kappa inh-2=9.47*
COc1ccc(C(=O)N/N=C/c2ccc(OC)c(COc3c(F)c(F)cc(F)c3F)c2)cc1 | · | -15.6% | -6.1%[11.6 µM] | ? | 44.7µM* | 50.1µM* | ? | · | · | · | · | Pol kappa inh-2=?
Cc1ccc(C)n1-c1sc2c(c1C(=O)O)CCCC2 | ? | 50.1µM* | ? | 7.94µM* | ? | 14.1µM* | 59.7* | 26.9* | 13.6µM* | 0.0% | 15.2µM*
COc1cc(C=NNc2ccc(S(=O)(=O)Nc3ccccc3C(=O)O)cc2[N+](=O)[O-])ccc1O | ? | -26.9% | 79.4µM* | 50.1µM* | ? | · | 75.2* | 19* | 24.1µM* | 24.1µM* | 27.1µM*
CC(=O)Nc1ccc(OCc2cccc(-c3nc4ccccc4c(=O)n3Cc3ccco3)c2)cc1 | · | · | · | · | · | · | · | ? | · | · | ·
CCOC(=O)C(=O)NCc1ccc(/C=C2/N=C(C)C(C(=O)OCC)=C2O)o1 | ? | ? | -23.6% | -10.7% | ? | ? | · | · | · | · | ·
O=C(O)c1ccc(S(=O)(=O)/N=C2\C=C(Nc3ccccc3F)C(=O)c3ccccc32)cc1 | · | ? | 39.8µM* | 8.91µM* | 1.12µM* | 44.7µM* | 21.2* | 21.3* | ? | -25.7% | ? | GALK confirm=7.49µM*;GALK redox cs=4.21µM*;HEK293 tox=12.5µM*
COc1ccc(S(=O)(=O)N2CCOCC2)cc1NC(=O)COC(=O)c1[nH]c(C)c(C(C)=O)c1C | -7.4% | -20.6% | -24.3% | 1.9% | -20.1% | · | · | · | · | · | ·
O=C1Nc2ccccc2/C1=N/N=C/c1ccc(-c2ccc([N+](=O)[O-])cc2)o1 | -4.3% | 5.8% | -35.8%[57.1 µM] | ? | 31.4% | -19.3% | ? | · | · | · | ·
O=C1C(Cl)=C(NCCc2ccccc2)C(=O)c2ccccc21 | · | -1.6% | 28.2µM* | 22.4µM* | 3.55µM* | · | 47.4* | 47.8* | ? | -19.6% | 17.1µM*
CC1=C(C(=O)OC(C)C)C(c2ccc(C)o2)C(C(=O)OC(C)C)=C(C)N1 | -8.9% | -14.1% | -13.5% | -13.1% | -28.6% | 11.7% | · | · | · | · | ·
COc1ccc(CNC(=O)Nc2ccc(C)cc2)cc1 | · | -21.2% | -2.2% | -10.4% | -6.2% | -23.3% | · | · | · | · | ·
CCOC(=O)CCCN1CC(O)=C(c2nc(-c3ccc(Cl)cc3)cs2)C1=N | · | -18.7% | -2.5% | -8.7% | 105.9% | -28.1% | · | · | · | · | ·
O=C1/C(=C\c2cc([N+](=O)[O-])ccc2O)SC(=S)N1Cc1ccc(Cl)cc1 | · | -3.7% | 5.97µM* | ? | ? | 3.16µM* | 33.6* | 23.9* | 5.41µM* | 20.7% | 3.04µM*
O=[N+]([O-])c1cc2ccccc2c(O)c1O | · | · | ? | 4.47µM* | · | · | 11.9* | 7.57* | 12.1µM* | -9.9% | 0.681µM* | Pol kappa inh-2=2.12*
CCOc1ccc(OCC)c(NC(=O)c2cc(CN3CCOCC3)on2)c1 | · | 0.5% | · | -15.3% | 10.8% | 0.7% | · | · | · | · | ·
CCOc1ccc(/C=C2\SC(=O)N(c3ccc(O)cc3)C2=O)cc1OC | · | -1.1% | -4.1% | -0.8% | 1.4% | -19.4% | · | · | · | · | ·
